Bioassay records as filed in PubChem BioAssay.
Most compounds without a hit are left out; they make up all but 1.6% or so of the library.
KCNQ2 pot = KCNQ2 (rat) channel potentiation; O88943; CHO-K1 KCNQ2, FluxOR thallium flux fluorescence; active compounds read high; B-score at 10 µM; 310,000 tested, 0.54% active; AID 2239;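 active means fluorescence ratio B-score at least 3 SD of library B-scores, with initial fluorescence B-score within 3 of them, cut at about 5.3 in these data; same plate scores as AID 2156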;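 further: B-score of peak minus minimum over baseline fluorescence ratio after K+ and Tl+ stimulus; positive B-score means potentiation of KCNQ2 with more thallium influx and brighter signal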
KCNQ2 block = blocks the rat KCNQ2 potassium channel | B-score at 10 µM | 310,000 tested, 1.1% active | O88943 | CHO-K1 KCNQ2, FluxOR thallium flux, 20 min; active compounds read low;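 active means fluorescence ratio B-score at most minus 3 library SDs, with starting brightness B-score within 2 library SDs, cut at about -5.5 in these data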
Kir21 conf inh = confirmation of mouse Kir2.1 potassium channel inhibitors; shares compounds with KCNQ2 pot; Kir2.1-expressing cells, FluxOR thallium flux fluorescence; active compounds read low; Tl flux remaining, % of negative control (active compounds read low), % at 10 µM; 2,300 tested, 41% active; AID 2032;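 active means Primary-screen hit whose thallium flux fell at least 3 control SD below untreated wells in both duplicates, with normal baseline fluorescence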;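 further: 0% = blank wells without stimulus and 100% = stimulated no-compound controls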
HEK293 ctr = parental HEK293 activity in Kir2.1 inhibitor counter-screen | FluxOR signal as % of negative control (100 = no effect), % at 10 µM | parental HEK293 cells, FluxOR thallium flux fluorescence; 0% = unstimulated blank wells | 2,300 tested, 19% active | shares compounds with KCNQ2 pot;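 active means dye signal at least 3 control SD above or below untreated wells in both duplicates, raw fluorescence within 3, either direction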;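 further: percent is based on the flux ratio of peak minus minimum fluorescence over baseline F0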
CHO-K1 ctr = alters thallium flux in parental CHO-K1 cells, KCNQ2 counter-screen | FluxOR thallium flux fluorescence; zero = vehicle mean+3SD, 100% = vehicle-minus-blank window | AID 2282 | 1,200 tested, 43% active | shares compounds with KCNQ2 pot | activity increase over 3SD of controls, % at 10 µM;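 active means signal rise of at least 3 SD above the untreated control mean, in both duplicate wells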;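 further: counter screen of KCNQ2 potentiator hits so any rise reflects channel-independent effects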
KCNQ1 sel pot = selectivity of KCNQ2 potentiators: effect on human KCNQ1; shares compounds with KCNQ2 pot; CHO KCNQ1 stable, FluxOR thallium flux fluorescence; beyond 3SD, as % of vehicle-control signal; activation over 3SD threshold, % at 10 µM; 1,200 tested, 28% active; AID 2283;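 active means fluorescence ratio rise of at least 3 SD of vehicle wells above their mean, in both replicate wells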;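 further: 0% = vehicle mean plus 3 SD and 100% = vehicle minus unstimulated blank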
Target sequence (P51787 whole entry, looked up): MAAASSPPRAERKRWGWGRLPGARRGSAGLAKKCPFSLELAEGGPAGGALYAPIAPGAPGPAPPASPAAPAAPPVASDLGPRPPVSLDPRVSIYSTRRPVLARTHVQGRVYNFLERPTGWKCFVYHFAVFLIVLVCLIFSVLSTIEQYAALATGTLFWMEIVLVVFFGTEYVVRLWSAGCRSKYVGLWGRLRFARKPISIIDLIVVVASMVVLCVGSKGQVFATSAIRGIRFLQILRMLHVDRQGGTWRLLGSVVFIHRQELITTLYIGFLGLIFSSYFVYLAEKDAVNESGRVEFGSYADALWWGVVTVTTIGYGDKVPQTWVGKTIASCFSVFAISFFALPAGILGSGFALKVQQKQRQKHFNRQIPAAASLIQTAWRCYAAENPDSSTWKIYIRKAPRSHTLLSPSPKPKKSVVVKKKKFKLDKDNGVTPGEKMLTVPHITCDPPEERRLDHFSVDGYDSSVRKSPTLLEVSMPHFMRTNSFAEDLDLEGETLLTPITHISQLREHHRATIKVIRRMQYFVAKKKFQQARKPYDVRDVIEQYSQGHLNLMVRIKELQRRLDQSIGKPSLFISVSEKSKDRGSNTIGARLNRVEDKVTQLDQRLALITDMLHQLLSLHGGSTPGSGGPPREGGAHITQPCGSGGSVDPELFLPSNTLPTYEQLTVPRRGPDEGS
KCNQ2 pot conf = confirmation of rat KCNQ2 potassium channel potentiators. shares compounds with KCNQ2 pot. CHO-KCNQ2 cells, FluxOR thallium flux fluorescence. potentiation, less the hit threshold, % at 10 µM. 1,200 tested, 68% active;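 active means fluorescence ratio rising 3 SD or more over the vehicle control mean in both replicates, plus primary screen hit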;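 further: peak minus minimum thallium fluorescence divided by baseline after K/Tl stimulus; 0% = vehicle mean plus 3 SD and 100% = vehicle minus unstimulated blank difference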
Kir21 spec = mouse Kir2.1 off-target activity of KCNQ2 potentiators. 1,200 tested, 2% active. HEK293 Kir2.1, FluxOR thallium flux fluorescence. activity over 3SD threshold, % at 10 µM. shares compounds with KCNQ2 pot. AID 2345;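 active means fluorescence ratio rise of at least 3 SD above the vehicle-control mean, seen in both replicates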;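 further: 0% = vehicle mean plus 3 SD and 100% = vehicle minus no-stimulus blank window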
KCNQ2 W236L MoA = KCNQ2 potentiators acting on retigabine-insensitive rat KCNQ2 W236L mutant. shares compounds with KCNQ2 pot. CHO KCNQ2-W236L, automated patch clamp current. current increase over 3SD of negative controls (%), active compounds read high, % at 25 µM. 940 tested, 10% active. AID 2558;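 active means current increase at least 3 SD of the untreated controls above them in both duplicate recordings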
Starred values were filed as active, the others as inactive; i = inactive; nt = no result given.

SMILES	KCNQ2 pot	KCNQ2 block	Kir21 conf inh	HEK293 ctr	others
CN(C(=O)COC(=O)c1nc(Cl)c(Cl)c(Cl)c1Cl)C1CCS(=O)(=O)C1 (stereo not given)	nt	i	nt	nt
CCN1CCc2c(C#N)c(NCc3ccccc3)nc(N(CC)CC)c2C1	9.13*	i	i	i	CHO-K1 ctr=-8.3;KCNQ1 sel pot=-22.3;KCNQ2 pot conf=31.4*;Kir21 spec=-49.5;KCNQ2 W236L MoA=i
Cc1ccc(Nc2nc(NCCO)c3ccccc3n2)cc1C	nt	i	28.0%*	i
COc1ccc(NC(=O)C(c2ccc(OC)cc2)N(C)C(=O)c2cnccn2)cc1 (stereo not given)	6.44*	i	i	i	CHO-K1 ctr=0.6*;KCNQ1 sel pot=-24.9;KCNQ2 pot conf=24.4*;Kir21 spec=-27.9;KCNQ2 W236L MoA=i
CCC(C)Sc1nc2c(c(=O)[nH]1)C(c1cccs1)C1=C(CCCC1=O)N2 (stereo not given)	nt	i	nt	nt
Cc1ccc2oc(C(=O)N(C)Cc3ccon3)c(C)c2c1	1.27	i	nt	nt
CC1CC(C)(C)NC(=S)O1 (stereo not given)	1.26	i	nt	nt
CCCn1nnnc1SCC(=O)N1C(C)CCCC1C (stereo not given)	1.73	i	nt	nt
O=[N+]([O-])c1ccc(Nc2ccc(Cl)cc2)nc1	13.6*	i	i	i	CHO-K1 ctr=-0.8;KCNQ1 sel pot=-21.2;KCNQ2 pot conf=18.5*;Kir21 spec=-23.1;KCNQ2 W236L MoA=i
O=c1c(O)c(-c2cccs2)oc2ccccc12	12.5*	i	i	i	CHO-K1 ctr=9.6*;KCNQ1 sel pot=-32.7;KCNQ2 pot conf=65.6*;Kir21 spec=-35.6;KCNQ2 W236L MoA=i
Cc1cccc(NC(=S)NCC(C)CSc2ccc(Cl)cc2)c1 (stereo not given)	1.99	i	nt	nt
CC(C)(C)c1ccc(NC(=O)NC2CCCc3ccccc32)cc1 (stereo not given)	nt	i	nt	nt
Cc1cc(NC(=O)CS(=O)(=O)c2cn(Cc3ccc(F)cc3)c3ccccc23)no1	nt	i	nt	nt
Cc1ccc(-n2nnnc2SCC(=O)NC2CCCc3ccccc32)cc1 (stereo not given)	nt	i	nt	nt
COc1ccc2cc(CN(Cc3ccco3)Cc3nnnn3C3CCCCC3)c(=O)[nH]c2c1	2.47	i	nt	nt
CCCCN1C(=O)C(=O)N(CC(=O)c2ccc3c(c2)OCO3)C1=O	1.41	i	nt	nt
Cc1cc(C)c(S(=O)(=O)Nc2ncn[nH]2)cc1C	0.54	i	nt	nt
Nc1[nH]n2c(=O)cc(-c3ccccc3)nc2c1N=Nc1ccccc1	6.6*	i	i	i	CHO-K1 ctr=-27.5;KCNQ1 sel pot=-24.9;KCNQ2 pot conf=9.8*;Kir21 spec=-21.4;KCNQ2 W236L MoA=i
Cc1ccc(NCN2C(=O)C3C4CCC(C4)C3C2=O)cc1 (stereo not given)	6.19*	i	i	i	CHO-K1 ctr=-25.1;KCNQ1 sel pot=-34.8;KCNQ2 pot conf=-18.6;Kir21 spec=-42.2
CC(=O)Nc1ccc(NC(=O)C(=O)NCC(c2ccco2)N2CCc3ccccc3C2)cc1 (stereo not given)	nt	i	nt	nt
CC(C(=O)O/N=C(\N)c1cccnc1)c1ccc([N+](=O)[O-])cc1 (stereo not given)	nt	i	nt	nt
Cc1ccc(OC(=O)c2ccc(Cl)c([N+](=O)[O-])c2)cn1	0.09	i	nt	nt
CC(C)Cc1ccc(/C(=N/O)C(=O)O)s1	7.08*	i	i	i	CHO-K1 ctr=23.2*;KCNQ1 sel pot=-13.7;KCNQ2 pot conf=26.7*;Kir21 spec=-41.4;KCNQ2 W236L MoA=i
C1CC1Cc1noc(CN2CCN(C3C4CC5CC(C4)CC3C5)CC2)n1 (stereo not given)	0.05	i	nt	nt
COc1cccc(-n2c(CN3CCN(c4ccc(C)cc4)C(C)C3)nc3ccc([N+](=O)[O-])cc3c2=O)c1 (stereo not given)	nt	i	nt	nt
SMILES	KCNQ2 pot	KCNQ2 block	Kir21 conf inh	HEK293 ctr	others
Clc1ccc(CO/N=C/c2c(-c3ccccc3)nc3n2CCS3)c(Cl)c1	nt	i	nt	nt
C=CCn1c(SCC(N)=O)nc2scc(-c3ccc(C)o3)c2c1=O	5.28*	i	i	195.0%*	CHO-K1 ctr=22.4*;KCNQ1 sel pot=-16.8;KCNQ2 pot conf=25.0*;Kir21 spec=-26.1;KCNQ2 W236L MoA=i
COc1cccc(-c2cc(C(=O)NC3CCCC3)c3ccccc3n2)c1	nt	i	nt	nt
Nc1cc(N2CCCCC2)c(Cl)cc1[N+](=O)[O-]	9.2*	i	i	i	CHO-K1 ctr=139.2*;KCNQ1 sel pot=-17.4;KCNQ2 pot conf=45.3*;Kir21 spec=-27.4;KCNQ2 W236L MoA=27.9%*
Cc1ccc(C(O)(CNCc2ccccc2)c2ccccc2)cc1 (stereo not given)	nt	i	46.0%*	i
CCCCn1c2c(c(=N)c3ccccc31)CCC2	nt	i	nt	nt
Cc1ccc(NC(=O)CNc2cccc(S(=O)(=O)N3CCCC3)c2)cc1F	5.51*	i	i	i	CHO-K1 ctr=-35.9;KCNQ1 sel pot=-11.3;KCNQ2 pot conf=-0.3;Kir21 spec=-47.5
O=C(c1ccc(Br)cc1)N1CCC(C(=O)N2CCN(c3ccccc3)CC2)CC1	1.48	i	nt	nt
Fc1cccc(Cl)c1CN1CCN(c2nc3ccccc3s2)CC1	nt	i	nt	nt
O=[N+]([O-])c1cc(Cl)ccc1N1CCCC1	0.43	i	nt	nt
Cc1onc(-c2ccccc2Cl)c1C(=O)OCC(=O)Nc1ccc2c(c1)OCO2	8.03*	i	i	i	CHO-K1 ctr=3.4*;KCNQ1 sel pot=0.5*;KCNQ2 pot conf=-14.1;Kir21 spec=-37.2;KCNQ2 W236L MoA=i
CCOC(=O)N1CCN(C(=O)c2cnn3c(C(F)F)cc(-c4ccc(C)cc4)nc23)CC1	2.95	i	nt	nt
Cc1noc(C)c1CSc1nc2sc(C)c(C)c2c(=O)n1-c1ccccc1	nt	i	nt	nt
COc1ccccc1C1=NOC(Cn2c(NCCCO)nc3c2c(=O)n(C)c(=O)n3C)C1 (stereo not given)	0.64	i	nt	nt
CN(C)C(CNc1ncnc2sccc12)c1cccs1 (stereo not given)	0.7	i	nt	nt
O=C(NC(=S)NCCc1ccccc1)c1cccc(Cl)c1	nt	i	nt	nt
COc1ccc(-c2cc(-c3ccc(C)cc3)n[nH]2)c(O)c1	7.05*	i	i	i	CHO-K1 ctr=16.2*;KCNQ1 sel pot=-14.5;KCNQ2 pot conf=-31.8;Kir21 spec=-39.4
O=C(CN(c1ccccc1)S(=O)(=O)c1ccccc1)Nc1ccc(F)cc1	nt	i	nt	nt
CCN(CC)c1ccc(/C=C/c2ccc3ccc(OC)cc3[n+]2CC)cc1	-7.61	-7.61*	i	i
NC(=O)C1CCN(C(=O)c2ccc([N+](=O)[O-])cc2NC(=O)c2cccs2)CC1	nt	i	nt	nt
Cn1c(-c2ccccc2)cc(=O)c2ccccc21	nt	i	nt	nt
c1ccc(OCCOCCN2CCc3ccccc3C2)cc1	0.27	i	nt	nt
Cc1ccc(C(=O)Nc2nc(C(C)(C)C)cs2)s1	6.64*	i	i	i	CHO-K1 ctr=18.3*;KCNQ1 sel pot=-4.7;KCNQ2 pot conf=-0.3;Kir21 spec=-17.8;KCNQ2 W236L MoA=i
O=S(=O)(NCc1csc(-c2cccs2)n1)c1cccc(C(F)(F)F)c1	0.03	i	42.0%*	i
CCC(C(=O)Nc1ccc2c(c1)OCCO2)n1c(=O)[nH]c2ccccc2c1=O (stereo not given)	nt	i	nt	nt
CC1(C)Cc2c(cnn2-c2ccccc2)C(NC(=O)c2ccc[n+]([O-])c2)C1 (stereo not given)	0.25	i	nt	nt
COc1ccccc1N1CCN(/N=C/c2cc(OC)c(OC)c(OC)c2)CC1	nt	i	nt	nt
Clc1ccc2nc(C3CCN(Cc4ccccc4)CC3)[nH]c2c1	nt	i	41.0%*	i
Cc1nn(C)c(Sc2ccccn2)c1[N+](=O)[O-]	nt	i	nt	nt
